Source: the OligoGym collection

Target: KIAA1217
Test: pooled miR-30 sensor sort-seq; sequence = guide strand
Details: shRNA

Going from TTGAACTTCCATTCTGTGCCTT to TACACTTTGAGGAGTGATCTGT, the sensor-assay potency score (higher = more potent) falls from 0.894 to 0.221.

TATTTTGTAGCTCTGGTCTGTG gave a sensor-assay potency score (higher = more potent) of 0.157.

Target: KIAA1279
Test: as above
Details: shRNA

Going from TAGCTCAACTTCTATTTCCTGG to TAGCTTATTGATGTAAAACTGT, the sensor-assay potency score (higher = more potent) falls from 0.213 to -0.47.

Going from TAGTACTTCAGTGCTGACTTAT to TATACTGATTATATAGTGCTTC, the sensor-assay potency score (higher = more potent) rises from -0.671 to 0.382.

Going from TTTTTGATCTCTCTTGTTCAGT to TAAAGCTCTAAGTTCAGACTGT, the sensor-assay potency score (higher = more potent) rises from -0.606 to 0.562.

First: TTCTTTGATGATAAAGCTCTGG
Second: TTGAGCTAGGTAATATAGGTTA
The sensor-assay potency score (higher = more potent) of the first is lower: -0.681 for the first, -0.261 for the second.

First: TTCAATATTGCACATTTCCTTT
Second: TAGGTTATGAGTATAAACCTTT
The sensor-assay potency score (higher = more potent) of the first is lower: -0.873 for the first, -0.128 for the second.

For TTAATAGGAAACAAGCATCTAA, the sensor-assay potency score (higher = more potent) was 0.679.

Target: KIAA2018
Test: as above
Details: shRNA

Compared with TATCTGATGAATCTTGCTCAAC, TTGACTAATTCGAAAAGCCTGG is higher in sensor-assay potency score (higher = more potent): -1.15 for the first, -0.327 for the second.

Compared with TAAACTTCCACTGTTTACCTTC, TTGAGCTGGAACATGCTGCTGC is higher in sensor-assay potency score (higher = more potent): 0.292 for the first, 0.733 for the second.

First: TTTCTGTACAGAAACATTGGGG
Second: TCTGCTTCCAACATCCTGCTGT
The sensor-assay potency score (higher = more potent) of the first is lower: -0.202 for the first, 0.86 for the second.

Going from TTGTTGTAGATGACAAACCAGG to TTGCTGGTCACATCTTCTCTTG, the sensor-assay potency score (higher = more potent) rises from -1.34 to -1.17.

Going from TTTCTGCATCTGAACTTCCTGT to TAGATTTCGATACAGACTCAGG, the sensor-assay potency score (higher = more potent) falls from -0.663 to -1.04.

First: TAGATTATAAGTACTAGCTAGT
Second: TTTGTGTTGAGTTAGACGCTGA
The sensor-assay potency score (higher = more potent) of the first is lower: 0.0786 for the first, 0.486 for the second.

Target: KIF21A
Test: as above
Details: shRNA

First: TTGCTGACTAGCTCTGTCCTGA
Second: TTCAACTGAGCAATCTCTCTGT
The sensor-assay potency score (higher = more potent) of the first is lower: 0.278 for the first, 0.68 for the second.

Compared with TTTTATATAACTATGAATCATA, TTGATTTGCTGACTAGCTCTGT is higher in sensor-assay potency score (higher = more potent): -0.753 for the first, 0.32 for the second.

Compared with TATACATTGAATGTAGATCTGC, TTCTAGTTCATCAATCAGCTTT is lower in sensor-assay potency score (higher = more potent): -0.0184 for the first, -0.0186 for the second.

Going from TTTCATTTCCATCACATCCTGC to TAGTAGTCTTGTTAGCTTGGAA, the sensor-assay potency score (higher = more potent) falls from 0.0152 to -0.0525.

First: TTGTTTGAGTCGACCTTCCAGT
Second: TTGAATGTAGATCTGCTCTTGC
The sensor-assay potency score (higher = more potent) of the first is lower: -0.666 for the first, 0.95 for the second.

Going from TTGCAGAACAAGCATCTCCAAG to TTGAGCTGCTTGAAGTCTCTGC, the sensor-assay potency score (higher = more potent) rises from -1.19 to 0.624.
